# Assay results reported in ChEMBL document CHEMBL4888484, “Replenishing the malaria drug discovery pipeline: Screening and hit evaluation of the MMV Hit Generation Library 1 (HGL1) against asexual blood stage Plasmodium falciparum ,using a nano luciferase reporter read-out” (2022).
# The campaign covered roughly 4,800 compounds. About 420 (8.8%) showed an effect of 50% or more. The list comes from a sample in which strong results are over-represented; it also holds similar structures and randomly drawn compounds.
# Test system: Plasmodium falciparum
# Assay: Confirmatory screen in NF54 nanoGlo assay, in single point, at 2uM, 72h
# Format: functional, Erythrocyte
# Settings: timepoint 72 hour
row,Structure (SMILES),% Inhibition [%]
1,C[C@H]1CCCN(C(=O)CNC(=O)Cc2ccccc2)CC1,-9
2,COc1ccc(-c2nccn3cc(C(=O)NCCN(C)C4CCCCC4)nc23)cc1,6
3,Oc1ccc([C@@H](c2cn(-c3nc(-c4ccc(Cl)cc4)cs3)nc2-c2ccccc2)c2c(-c3ccccc3)nn(-c3nc(-c4ccc(Cl)cc4)cs3)c2O)cc1,6
4,Cn1ccc(CN2CCN(c3ccccc3)CC2)n1,1
5,O=C(CC1CCOCC1)NCc1ccccn1,-11
6,COc1cc(OC)c(NC(=O)[C@H]2CCCN(c3nc4ccccc4[nH]c3=O)C2)cc1Cl,-2
7,Cc1cccc(Nc2nc(-c3cnc(N4CCN(C)CC4)nc3C)cc(=O)[nH]2)c1,-7
8,CC1CCN(C[C@@H](O)CNc2nnc(C(F)(F)F)s2)CC1,-10
9,COc1ccc2nc(O)c(C(=O)Nc3ccc4c(c3F)CCNC4)cc2c1,99
10,Oc1cccc(CN[C@H]2CCCc3occc32)c1Cl,71
11,COc1ccc(-n2nc(C)c3c2NC(=O)C[C@@H]3c2ccc3c(c2)OCO3)cc1,-5
12,CC(C)(CC(=O)Nc1ccc2oc(C3CC3)nc2c1)C(=O)O,-2
13,Nc1noc2cc(C(F)(F)F)cnc12,4
14,O=C(NCC1CCOCC1)c1ccc2n[nH]c(=O)n2c1,-1
15,COC1CCCCC1NC(=O)c1ccc(-c2noc(C(F)(F)F)n2)cc1 (stereo unspecified),-1
16,N[C@H]1C[C@H](c2cc(NCCCc3cccnc3)nc(C3CC3)n2)C1,75
17,CN1c2cc(C(=O)N3CCc4ccccc4C3)ccc2C(=O)N2CCCC[C@H]21,-6
18,Cc1cc([C@H](Nc2ccccn2)c2cccnc2)c(NC(=O)c2ccccc2)s1,2
19,Cc1nc[nH]c1CN1CCN(C(=O)CCC(C)C)[C@H]2CS(=O)(=O)C[C@H]21,0
20,CCN(CC(C)(C)O)C(=O)C1CCCCCC1,-9
21,COc1ccc([C@H]2[C@H](C(=O)NC3CCCCCC3)CCC(=O)N2C)cc1,-8
22,Cc1nonc1N(Cc1ccc(Cl)cc1Cl)S(=O)(=O)c1ccccc1,-22
23,Cn1cc(CN2CCC(C(=O)NCCCN3CCCCC3)CC2)c2cc(Cl)ccc21,-7
24,Cc1ccc(CN2CCN(C[C@@H](O)Cn3c4ccccc4n4c(=O)cc(C)c(C#N)c34)CC2)c(C)c1,89

row,Structure (SMILES),% Inhibition [%]
1,O[C@@H](Cc1ccc2ccccc2n1)c1ccccc1,-5
2,C[C@H]1CCCN(c2nc3ncn(CC(=O)Nc4ccccc4C(F)(F)F)c(=O)c3s2)C1,-15
3,CC(C)N1CCO[C@H](C(=O)Nc2c[nH]nc2-c2ccccc2)C1,-5
4,Fc1ccc(C2=C[C@@H](c3ccc(Cl)cc3)N3N=C(c4ccc(Cl)cc4)NC3=N2)cc1,99
5,CC(CC1OCC(C[N+]2(Cc3ccccc3)CCCCC2)O1)CC(C)(C)C (stereo unspecified),57
6,COc1ccccc1-n1cnc2cc(C(=O)N3CCCC3)ccc2c1=O,-4
7,Fc1ccccc1N1CCN(C2CCN(Cc3c[nH]c4ccccc34)CC2)CC1,4
8,COc1c[nH]c(C(=O)NC2CCN(Cc3ccccc3)CC2)cc1=O,5
9,CCN1CCN(c2cccc(NC(=O)c3ccc4[nH]c5ccccc5c(=O)c4c3)c2)CC1,93
10,N#Cc1c(NC(=O)CN2CCC[C@@H]2CO)sc2c1CCCCC2,1
11,CC(C)C1(CNC(=O)C(=O)c2cc(S(N)(=O)=O)cn2C)CC1,-3
12,Cc1ccc(-c2nc3c(c(=O)n2CC(=O)NC[C@H]2CCCO2)CCN(Cc2ccccc2)C3)cc1,-9
13,CC(C)(C)OC(=O)N1CCc2ncn(Cc3ccc(F)cc3)c(=O)c2C1,-7
14,CCCC[C@H](CC)C(=O)Nc1cc(C)ccn1,0
15,COc1cccc(-c2nc(C)c(C(=O)Nc3nc(C(C)C)n[nH]3)s2)c1,74
16,CC[C@@H](CO)NC(=O)Nc1cccc(C)c1,5
17,Cc1ccccc1C(=O)N(Cc1cccc(F)c1)c1ccc(CC(=O)NCCN2CCCCC2)cc1,44
18,Cc1cc(=O)n(CC(=O)Nc2ccc(Cl)c(C(F)(F)F)c2)c(-c2ccc(F)cc2)n1,-6
19,Cc1ccc(C(F)(F)C(=O)NCCC(=O)NS(C)(=O)=O)cc1,49
20,N[C@@H](CO)c1cccc(Br)c1,7
21,CN(C)c1ccc(C(=O)N[C@@]2(C)CCS(=O)(=O)C2)cc1,-6
22,O=C(NCc1cccnc1)c1cnn2c3c(cnc12)CCCC3,-4
23,O=C(COc1ccccc1)N1CC(n2cnnc2C2CC2)C1,-11
24,Cc1nc(C(=O)Nc2[nH]c(=O)ncc2F)c(-c2ccccc2)o1,85

row,Structure (SMILES),% Inhibition [%]
1,CC(C)(C)c1nc(Cn2c3c(sc2=O)CCCC3)no1,1
2,Cc1ccc(C(=O)OCC(=O)Nc2ccc3c(c2)OCO3)cn1,-2
3,O=C(c1sc2ccccc2c1Cl)n1nnc2ccccc21,-8
4,Cc1nnc2ccc(S(=O)(=O)N(Cc3ccccc3F)c3cc(F)cc(F)c3)cn12,-5
5,Cc1ccc(-n2nc(N3CCN(C(=O)Cc4ccc(F)cc4)CC3)ccc2=O)cc1,4
6,Cc1ccc(S(=O)(=O)Nc2cc3nc4ccccc4nc3n2CCc2ccccc2)cc1,100
7,Cc1ccc(S(=O)(=O)Nc2ccc(Oc3ccc(NS(=O)(=O)c4ccc(C)cc4)cc3)cc2)cc1,3
8,CCc1ccc([C@H]2NCCc3[nH]cnc32)nc1,29
9,CN(CC(F)(F)F)S(=O)(=O)c1ccc(C(=O)O)cc1,-5
10,COc1ccc(-c2cc3n(n2)C[C@@](C)(C(=O)NCc2ccccc2)N(Cc2ccc4c(c2)OCO4)C3=O)cc1,63
11,Cc1ccccc1CNC(=O)[C@H]1CCCN(c2nc3ccccc3[nH]c2=O)C1,-1
12,Cc1cc(C)cc(-c2cc3nc(C)cc(N4CCC(C(=O)Nc5ccc(C)c(Cl)c5)CC4)n3n2)c1,0
13,COc1ccccc1C(=O)NC1=NN2C(=NC(c3ccc(Cl)cc3)=C[C@H]2c2ccc(Cl)cc2)N1,94
14,CNCCc1c(-c2ccccc2)[nH]n(-c2ccccc2)c1=O,63
15,Cc1cc(S(=O)(=O)NC(=O)CCC(C)C)c(C)o1,-7
16,Cc1cc(C)n(NC(=O)CCn2nc(C(F)(F)F)c(Br)c2C2CC2)c(=O)c1,3
17,COc1ccc(CCc2nc(NC(=O)c3[nH]nc4c3CCC4)n[nH]2)cc1,-1
18,CC(C(=O)Nc1nccs1)N1CCCC(c2ccn[nH]2)C1 (stereo unspecified),50
19,Cc1nc2cccnc2n1-c1cc(C(=O)NCc2ccccc2Cl)ccc1Cl,-2
20,Cn1nc(-c2nc(-c3ccc(F)cc3)no2)c2c1CCN(C(=O)c1cccc(Cl)c1)C2,-5
21,Cc1cnn(Cc2cc(C(=O)N(C)Cc3nc4ccccc4n3C)no2)c1,-6
22,COc1ccc(-c2cc3nc(C)cc(N4CCN(C/C=C/c5ccccc5)CC4)n3n2)cc1OC,42
23,Cc1cccc(NC(=O)C(=O)N(C)[C@H]2CCCc3c2cnn3C)c1F,-17
